# ERG-DNA inh: inhibitors of human ERG Ets domain-DNA interaction; P11308; fluorescence polarization, His-ERG Ets domain / labelled DNA; Potency, µM (highest dose often 76.9 µM), actives largely listed as inhibitors; actives 0.028% (n = 370,000); AID 624246; active = well fitted inhibition curve with a large enough effect in the polarisation, with a control signal flat; inconclusive = small, poorly fitted or top-dose-only effect, or effect the other way, or a change in a side signal; inactive = no such curve, though single readings can be large or run the other way; the % refers to the polarisation;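 also: polarization taken with two DNA probes labelled with fluorescein and Texas red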
# Target sequence (P11308 whole entry, looked up, the tested form may be a part): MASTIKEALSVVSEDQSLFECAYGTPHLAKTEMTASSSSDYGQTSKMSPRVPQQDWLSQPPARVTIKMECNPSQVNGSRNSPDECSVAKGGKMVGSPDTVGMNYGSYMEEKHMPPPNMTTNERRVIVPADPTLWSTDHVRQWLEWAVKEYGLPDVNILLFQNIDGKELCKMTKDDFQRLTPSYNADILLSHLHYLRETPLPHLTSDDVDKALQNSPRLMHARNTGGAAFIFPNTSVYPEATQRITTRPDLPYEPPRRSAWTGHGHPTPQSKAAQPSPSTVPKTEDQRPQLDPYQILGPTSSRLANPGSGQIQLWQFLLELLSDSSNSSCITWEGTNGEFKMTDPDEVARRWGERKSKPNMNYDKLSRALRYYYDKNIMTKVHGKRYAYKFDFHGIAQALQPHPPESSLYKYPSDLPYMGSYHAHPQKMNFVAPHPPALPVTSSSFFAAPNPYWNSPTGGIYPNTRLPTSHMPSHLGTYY
#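 His-tagged ERG Ets domain (1 uM in the protein solution; 300mM KCl, 50mM Tris-HCl, 1mM EDTA, 1mM DTT, pH 7.5) received compound, then a probe mix of 5 nM fluorescein-DNA and 100nM Texas-615-DNA. Fluorescence polarization was read for both dyes.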
# Mito fusion act: mitochondrial division inhibition or fusion activation. Potency, µM (series often up to 46.1 µM), most hits filed as activators. S. cerevisiae fusion-defective mutant growth rescue, CellTiterGlo 48 h. AID 485298. actives 0.23% (n = 320,000); also: nearly all actives have a fitted effect of over 45% in size
#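 Compounds are tested for their ability to restore growth of mitochondrial fusion-defective yeast strains at non-permissive 37C in YPEG medium over 48 hours. Viability is quantified by luciferase luminescence.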
# Abeta yeast res: A-beta toxicity reversal in yeast; yeast expressing A-beta42, growth rescue, OD600, 48 h; response scale: 0% DMSO, 100% iron-clioquinol control; AID 1347071; actives 0.063% (n = 410,000); Potency, µM (top dose mostly 46.1 µM), most hits filed as activators; also: nearly all actives have a fitted effect of over 55% in size
#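 Yeast growth medium received pinned compounds, then yeast cells expressing toxic A-beta were added; plates incubated at 30 C for 48 hr. Growth read as absorbance at 600 nm, normalized to DMSO and equimolar FeCl3 plus clioquinol controls.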
# TDP-43 yeast inh: rescues yeast growth from TDP-43 toxicity. AID 652104. Potency, µM (top dose mostly 46.1 µM), usual class: activators. TDP-43 expressing yeast growth rescue, BacTiter-Glo, 24 h. actives 1.8% (n = 410,000); also: nearly all actives have a fitted effect of over 50% in size
#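 In this qHTS, compounds that restore growth of yeast expressing TDP-43 appear as activators. Cells (OD600=0.02, galactose medium, raffinose-pregrown) are incubated with compound 24 hr at 30 deg C and growth is quantified by BacTiter-Glo.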
# aSyn yeast inh: inhibitors of alpha-synuclein toxicity in yeast; Potency, µM (doses to about 46.1 µM), most hits filed as activators; actives 0.14% (n = 370,000); Yeast expressing alpha-synuclein, growth rescue, BacTiter-Glo, 24 h; also: nearly all actives have a fitted effect of over 65% in size
#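 Screening used galactose-induced yeast with toxic alpha-synuclein levels, exposed to compound for 24 hr at 30 deg C. Cell growth, read with BacTiter-Glo luminescence, gave the measured signal.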
# FUS suppressor: suppressors of FUS proteinopathy in yeast; S. cerevisiae FUS-expressing, growth rescue, OD600, 24 h; Potency, µM (highest dose often 76.6 µM), usual class: activators; actives 0.24% (n = 390,000); also: nearly all actives have a fitted effect of over 55% in size
#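 Compound concentration series was pinned onto galactose-induced FUS-expressing yeast seeded at OD 0.005. Plates sat 24hr at 30C; absorbance at 600 nm gave growth. DMSO served as background control.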
# Numbers stand for hits; - = inactive; ? = inconclusive; . = no result given; ! = not confirmed by another sample; [ ] = another dose, or the depositor's remark. This is a sample that favours compounds with a hit; in the whole collection about 2.2% have one here. Unless noted, calls follow the shape of the dose curve; as a rule, active = well fitted curve in the direction sought with a large enough effect; inconclusive = small, poorly fitted or top-dose-only effect, or another doubt; inactive = no such curve, though single readings can be large; an effect the other way counts as inactive or inconclusive.
SMILES,ERG-DNA inh,Mito fusion act,Abeta yeast res,TDP-43 yeast inh,aSyn yeast inh,FUS suppressor
Cn1nc(C(=O)N2CCN(c3ccc(Cl)cc3)CC2)c2c1-c1ccccc1S(=O)(=O)C2,-,-,-,?,-,?
COC(=O)[C@]12C[C@H](CC(=O)N3CCSCC3)C(=O)N(Cc3ccccc3)C1=C[C@H](COCc1ccccc1)O[C@@H]2C,.,.,.,.,.,-
COc1ccc(-n2nc(C(=O)NCCc3ccc(Cl)cc3)c3c4ccccc4n(C)c3c2=O)cc1,-,.,-,-,.,-
CCCc1cc(-c2n[nH]c(=S)n2CC)cs1,-,-,-,35µM,-,-
Cc1ccc(NC(=O)COc2ccccc2C#N)cc1S(=O)(=O)N1CCCCCC1,-,-,-,28µM,-[1.84 µM],-
COc1[nH]c(/N=C/c2ccco2)c(C#N)c1C#N,.,.,.,.,-,.
Cc1ccc(C)c(NC(=O)C2CCCN2S(=O)(=O)c2cccc3cccnc23)c1 (configuration not stated),.,.,.,.,.,-
Cc1ccc2c(c1)N(C(=O)NCc1ccccc1)CCO2,-,.,-,18µM,.,-
CS(=O)(=O)Nc1cccc(-c2cc(NC=O)c3ncc(-c4ccc(F)cc4)n3c2)c1,.,.,-,-,-,?
CC(=O)NC(C)(c1ccccc1)c1nc(-c2ccc(F)c(Cl)c2)cs1 (configuration not stated),.,.,-,11µM,-,-
COc1ccc([N+](=O)[O-])cc1NC(=O)CSCc1ccc(Br)cc1,-,?,-,12.6µM,-,-
Cc1cnc(C(=O)Nc2ccc(C)c(S(=O)(=O)N3CCCCCC3)c2)cn1,-,-,-,16µM,-,-
Cc1ccc(CNC(=O)CCCCCn2c(=O)c3sccc3n(CC(=O)N3CCCCC3C)c2=O)cc1 (configuration not stated),-,.,-,-,.,-
CCc1nc2ccc(C(=O)N(C)CCCN(C)C)cn2c1N(C)Cc1cc2ccccc2s1,.,.,-,-,-,-
Fc1ccc(N/N=C/c2ccc(N3CCOCC3)cc2)c(F)c1,-,-,-,17.8µM,-,-
Cc1cc(C)nc(N(C#N)Cc2ccc(Cl)cc2)n1,-,-,-,-[9.22 µM],-,-
COC(=O)[C@]12C[C@H](CC(=O)NCCC(C)C)C(=O)N(Cc3ccccc3)C1=C[C@H](COCc1ccccc1)O[C@@H]2C,.,.,.,.,.,-
Cc1c(Cl)ccc2sc(N3CCN(C(=O)c4ccco4)CC3)nc12,-,.,-,32µM,.,?
Cc1ccc(C(=O)Nc2ccc(-c3cn4cccnc4n3)cc2)cc1C,-,.,-,?,.,-
CC(=O)Nc1ccc(NC(=O)C2Cc3c(-c4ccc(Cl)cc4)ccnc3O2)cc1 (configuration not stated),.,.,-,?,-,-
O=C1NC2(CCCCCC2)N=C1c1ccc(F)cc1,-,-,-,16µM,-,-
O=C(CCO)c1ccc(O)cc1,-,-,-,-,-,-
Cc1ccc(-n2c(SCC(=O)Nc3ccc4c(c3)OCCO4)nnc2-c2cccnc2)cc1,.,.,.,.,.,-
Fc1c(F)c(F)c(N/N=C/c2c[nH]c3ccccc23)c(F)c1F,-,-,-,?,-,-
COc1ccc(C(=O)Oc2ccc(=O)n(-c3ccccc3)n2)cc1,-,-,-,14µM,-,-
SMILES,ERG-DNA inh,Mito fusion act,Abeta yeast res,TDP-43 yeast inh,aSyn yeast inh,FUS suppressor
C=CCn1c(COc2ccc(C)cc2)nnc1SCC(=O)c1ccc(-c2ccccc2)cc1,.,.,.,.,.,-
CCc1ccc(-c2cc(C)no2)cc1S(=O)(=O)Nc1ccc(Cl)cn1,-,-,-,-,-,-
O=C1C2=C(NC(=S)NC2c2ccc(Cl)cc2)NC(c2ccc(Cl)cc2)N1c1ccc(Cl)cc1 (configuration not stated),-,-,-,?,-,28µM
COc1cccc(/C=C/c2ccc3cccc(O)c3n2)c1OC,-,-,-,14µM,18µM,-
CCCCNc1c(-c2ccc(OC)c(Sc3ccc(OC)cc3)c2)nc2cnccn12,-,.,-,32µM,-,?
CC1CCN(C(=O)CSc2ccc(-c3cccc([N+](=O)[O-])c3)nn2)CC1,-,-,-,?,-,-
O=C(NC(=S)NCc1ccccc1Cl)c1cccs1,-,.,-,18µM,-,.
Cc1ccc(O)c(Nc2nc3ccccc3c3nncn23)c1,-,.,-,-,.,-
Cc1cc(C)c(S(=O)(=O)NCC(c2cccs2)S(=O)(=O)c2ccccc2)c(C)c1 (configuration not stated),-,.,-,2.8µM,.,-
CC(=C/c1ccccc1)/C=N/n1c(-c2ccco2)n[nH]c1=S,-,-,-,11µM,.,-
COc1ccc(C(=O)C=Cc2ccc3c(c2)OCO3)cc1OC,.,.,-,14µM,-,-
Cc1ccc(C(=O)Nc2ccccc2)cc1S(=O)(=O)Nc1ccc(Br)cc1,-,.,-,13µM,.,-
CSc1nc2ccc(NS(=O)(=O)c3cccc(Cl)c3Cl)cc2s1,-,35µM,-,32µM,-,?
Nc1[nH]c(C(=O)c2ccc(Br)cc2)c(-c2ccc(Br)cc2)c1C(=O)N1CCCCC1,.,.,.,.,.,-
COc1cc(OC)c(OC)cc1/C=C1\CC(C)C/C(=C\c2cc(OC)c(OC)cc2OC)C1=O (configuration not stated),-,-,-,-,-,25µM
C#CCOCCOCCOCCNc1nc(N2CCN(C(=O)CCCCCCCCCCNC(=O)[C@H](CO)n3cc(CCCCCN)nn3)CC2)nc(N2CCN(C(=O)CCCCCCCCCCNC(=O)[C@H](CCCN=C(N)N)n3cc(C[C@@H](C)CC)nn3)CC2)n1,.,-,.,.,.,.
CCc1ccccc1Nc1nc2ccccc2c2nncn12,-,.,-,17.8µM,.,-
CN(C(=O)CSc1nc2ccc(NC(=O)c3ccccc3)cc2s1)c1ccccc1,-,.,-,-,.,-
Cn1c(Cc2cccs2)nnc1SCC(=O)Nc1ccc2c(c1)OCCO2,.,.,.,.,.,-
CCOc1ccc(CCNc2ncnc3onc(-c4ccc(F)cc4)c23)cc1OCC,-,.,-,-,.,-
C#CCOCCOCCOCCNc1nc(N2CCN(C(=O)CCCCCCCCCCNC(=O)[C@H](CCCCN)n3cc(C)nn3)CC2)nc(N2CCN(C(=O)CCCCCCCCCCNC(=O)[C@@H]([C@H](C)O)n3cc(C)nn3)CC2)n1,-,-,-,-,-,11.2µM
Cc1ncsc1CCOC(=O)C12CC3CC(CC(C3)C1)C2,-,-,-,20µM,-,-
CCc1nc(SCC(=O)N2CCN(c3ccccc3)CC2)c2c(=O)n(C)c(=O)n(C)c2n1,.,-,.,.,.,.
CC(=O)c1ccc(NC(=O)c2nc(-c3ccccc3)n(-c3ccccc3Cl)n2)cc1,-,.,-,14µM,.,?
Cn1ccc2c(-c3ccc(F)cc3)cc3c(c21)C1CCC3C1 (configuration not stated),.,.,-,-,-,-
CCCCOc1ccc(S(=O)(=O)NNC(=O)c2cc3ccccc3o2)cc1,-,11µM,-,-,-,.
